The results in this text go back to publication PMC7862700, “An all-to-all approach to the identification of sequence-specific readers for epigenetic DNA modifications on cytosine”.

What all share (experiment): DAPPL (digital affinity profiling via proximity ligation, sequencing); 10 mM Tris-HCl pH 7.5, 50 mM NaCl, 1 mM DTT, 4% glycerol, room temperature, 30 min; GST-TFs on glutathione beads, 16-mer random dsDNA library, 0.1% formaldehyde crosslink after washing; high values mean tight binding
Details in all cases: protein: recombinant; tags: N-terminal GST; dsDNA, one strand shown

Assay [1] concerns the target T1, FLI1 (Homo sapiens, UniProt Q01543 1-452).
T1 sequence: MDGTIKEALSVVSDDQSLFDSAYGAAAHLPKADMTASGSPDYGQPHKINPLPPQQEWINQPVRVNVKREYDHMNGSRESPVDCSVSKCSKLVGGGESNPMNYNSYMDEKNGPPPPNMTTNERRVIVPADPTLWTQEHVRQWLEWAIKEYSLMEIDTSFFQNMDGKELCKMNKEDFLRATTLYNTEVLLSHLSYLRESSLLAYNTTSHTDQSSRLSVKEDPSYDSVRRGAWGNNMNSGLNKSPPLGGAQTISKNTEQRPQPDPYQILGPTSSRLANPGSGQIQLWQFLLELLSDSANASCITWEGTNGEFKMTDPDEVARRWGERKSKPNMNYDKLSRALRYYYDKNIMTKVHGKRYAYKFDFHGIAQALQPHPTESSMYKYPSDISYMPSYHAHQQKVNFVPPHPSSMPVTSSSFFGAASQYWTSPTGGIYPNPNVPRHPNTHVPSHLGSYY
An outline of the steps:
(§1)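 Human transcription factors fused to GST were expressed in yeast, captured on glutathione beads, given DNA barcodes and pooled with a GST-only negative control. Pools were incubated with 200 nmole of a 16-mer random double-stranded DNA library in Tris/NaCl/DTT/glycerol buffer at room temperature for 30 min. They were then washed, crosslinked with 0.1% formaldehyde, proximity-ligated (BsaI/T4 ligase, 1 h, 37 °C), PCR-amplified and sequenced on an Illumina NextSeq500. Binding signal is each 6-mer's read frequency for a factor divided by its frequency for the GST control.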

The target of assay [2] is ELF1 (Homo sapiens, UniProt P32519 1-619). In short, it runs like this: as §1
Assay [3] deals with SPIB (Homo sapiens, UniProt Q01892 1-262). An outline of the steps: as §1
The target in assay [4] is T2, SPIC (Homo sapiens, UniProt Q8N5J4 1-248).
T2 sequence: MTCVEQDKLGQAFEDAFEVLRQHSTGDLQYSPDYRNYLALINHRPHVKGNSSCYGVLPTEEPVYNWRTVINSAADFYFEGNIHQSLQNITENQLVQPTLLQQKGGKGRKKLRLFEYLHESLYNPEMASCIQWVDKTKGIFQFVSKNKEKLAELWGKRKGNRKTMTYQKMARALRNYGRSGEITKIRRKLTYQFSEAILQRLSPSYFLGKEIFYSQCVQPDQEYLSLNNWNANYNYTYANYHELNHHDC
An outline of the steps:
as §1

The target of assay [5] is ELF4 (Homo sapiens, UniProt Q99607 1-663). In short, it runs like this:
as §1

The target in assay [6] is T3, ELF3 (Homo sapiens, UniProt P78545 1-371).
T3 sequence: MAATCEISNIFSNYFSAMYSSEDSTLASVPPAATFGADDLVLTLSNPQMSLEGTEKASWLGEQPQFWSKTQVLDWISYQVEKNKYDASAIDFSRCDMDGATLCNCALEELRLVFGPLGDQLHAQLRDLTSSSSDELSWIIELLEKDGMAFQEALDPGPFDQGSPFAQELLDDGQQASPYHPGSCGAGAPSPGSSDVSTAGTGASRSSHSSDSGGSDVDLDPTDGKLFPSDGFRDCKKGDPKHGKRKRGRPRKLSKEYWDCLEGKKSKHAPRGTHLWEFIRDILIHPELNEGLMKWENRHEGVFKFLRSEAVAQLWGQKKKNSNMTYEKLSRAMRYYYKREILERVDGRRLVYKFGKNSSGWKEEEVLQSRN
An outline of the steps: as §1

Assay [7] concerns the target T4, ERF (Homo sapiens, UniProt P50548 1-548).
T4 sequence: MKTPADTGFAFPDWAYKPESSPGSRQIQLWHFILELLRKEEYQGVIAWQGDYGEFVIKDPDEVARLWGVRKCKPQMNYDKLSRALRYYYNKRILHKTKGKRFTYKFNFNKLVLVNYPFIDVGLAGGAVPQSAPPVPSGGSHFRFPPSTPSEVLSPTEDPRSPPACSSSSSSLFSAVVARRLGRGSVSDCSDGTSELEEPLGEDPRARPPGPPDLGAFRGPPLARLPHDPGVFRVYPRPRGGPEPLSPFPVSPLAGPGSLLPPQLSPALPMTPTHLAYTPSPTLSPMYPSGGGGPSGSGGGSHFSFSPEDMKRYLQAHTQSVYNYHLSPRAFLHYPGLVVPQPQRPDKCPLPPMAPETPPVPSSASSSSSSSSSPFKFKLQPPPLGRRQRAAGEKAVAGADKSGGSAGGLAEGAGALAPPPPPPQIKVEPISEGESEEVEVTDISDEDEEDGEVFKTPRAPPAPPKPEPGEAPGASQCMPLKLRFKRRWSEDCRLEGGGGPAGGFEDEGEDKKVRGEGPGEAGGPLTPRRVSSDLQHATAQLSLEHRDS
An outline of the steps: as §1

For assay [8], the target named is T5, ETV7 (Homo sapiens, UniProt Q9Y603 1-341).
T5 sequence: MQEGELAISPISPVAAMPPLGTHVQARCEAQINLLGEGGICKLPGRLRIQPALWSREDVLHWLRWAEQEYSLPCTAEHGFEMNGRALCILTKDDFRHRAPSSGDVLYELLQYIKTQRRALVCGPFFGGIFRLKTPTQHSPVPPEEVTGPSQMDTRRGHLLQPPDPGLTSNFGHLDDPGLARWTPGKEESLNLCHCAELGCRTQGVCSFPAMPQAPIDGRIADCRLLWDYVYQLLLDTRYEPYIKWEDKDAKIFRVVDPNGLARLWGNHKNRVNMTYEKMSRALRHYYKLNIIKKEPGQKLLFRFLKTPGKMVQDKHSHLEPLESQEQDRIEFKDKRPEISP
In short, it runs like this:
as §1

In assay [9] the target is ETV6 (Homo sapiens, UniProt P41212 1-452). In short, it runs like this:
as §1

The target of assay [10] is T6, ELK4 (Homo sapiens, UniProt P28324-2 1-405).
T6 sequence: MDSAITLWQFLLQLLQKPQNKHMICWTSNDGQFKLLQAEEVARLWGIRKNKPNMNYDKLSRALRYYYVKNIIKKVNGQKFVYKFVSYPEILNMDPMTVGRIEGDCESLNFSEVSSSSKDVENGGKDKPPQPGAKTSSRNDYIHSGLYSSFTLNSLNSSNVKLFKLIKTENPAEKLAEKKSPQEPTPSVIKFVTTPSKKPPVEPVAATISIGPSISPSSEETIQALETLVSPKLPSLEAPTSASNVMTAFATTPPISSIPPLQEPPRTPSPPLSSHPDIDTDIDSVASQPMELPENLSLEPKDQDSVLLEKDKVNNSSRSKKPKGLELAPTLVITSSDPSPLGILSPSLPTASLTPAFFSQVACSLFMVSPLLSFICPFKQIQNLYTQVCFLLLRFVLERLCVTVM
In short, it runs like this:
as §1

Assay [11] addresses T7, ELK1 (Homo sapiens, UniProt P19419 1-428).
T7 sequence: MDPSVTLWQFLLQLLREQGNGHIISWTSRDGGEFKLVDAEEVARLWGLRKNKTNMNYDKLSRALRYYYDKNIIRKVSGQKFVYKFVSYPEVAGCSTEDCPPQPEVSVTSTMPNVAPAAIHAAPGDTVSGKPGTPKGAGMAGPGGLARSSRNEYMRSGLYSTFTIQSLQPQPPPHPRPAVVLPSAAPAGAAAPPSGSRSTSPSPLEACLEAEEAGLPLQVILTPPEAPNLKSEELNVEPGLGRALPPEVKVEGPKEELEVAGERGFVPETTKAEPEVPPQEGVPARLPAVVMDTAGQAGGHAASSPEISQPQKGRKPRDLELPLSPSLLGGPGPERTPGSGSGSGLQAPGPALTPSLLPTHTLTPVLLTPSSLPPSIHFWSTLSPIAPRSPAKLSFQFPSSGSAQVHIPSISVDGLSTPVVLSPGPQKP
An outline of the steps:
as §1

Assay [12] has as its target T8, ERG (Homo sapiens, UniProt P11308 1-479).
T8 sequence: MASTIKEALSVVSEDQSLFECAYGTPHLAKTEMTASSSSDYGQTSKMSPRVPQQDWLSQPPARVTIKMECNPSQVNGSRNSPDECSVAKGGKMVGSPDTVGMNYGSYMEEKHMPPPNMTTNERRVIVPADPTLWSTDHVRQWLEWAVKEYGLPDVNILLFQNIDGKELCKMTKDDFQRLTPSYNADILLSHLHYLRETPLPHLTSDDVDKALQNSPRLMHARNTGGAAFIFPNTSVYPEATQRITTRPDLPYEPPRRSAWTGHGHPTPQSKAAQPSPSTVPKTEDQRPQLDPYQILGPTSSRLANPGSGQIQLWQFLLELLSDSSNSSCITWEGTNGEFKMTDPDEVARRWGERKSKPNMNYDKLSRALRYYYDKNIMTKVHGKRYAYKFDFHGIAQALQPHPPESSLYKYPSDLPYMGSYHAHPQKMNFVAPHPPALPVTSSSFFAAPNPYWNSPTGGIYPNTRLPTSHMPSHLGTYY
An outline of the steps:
as §1

For assay [13], the target named is T9, EHF (Homo sapiens, UniProt Q9NZC4 1-300).
T9 sequence: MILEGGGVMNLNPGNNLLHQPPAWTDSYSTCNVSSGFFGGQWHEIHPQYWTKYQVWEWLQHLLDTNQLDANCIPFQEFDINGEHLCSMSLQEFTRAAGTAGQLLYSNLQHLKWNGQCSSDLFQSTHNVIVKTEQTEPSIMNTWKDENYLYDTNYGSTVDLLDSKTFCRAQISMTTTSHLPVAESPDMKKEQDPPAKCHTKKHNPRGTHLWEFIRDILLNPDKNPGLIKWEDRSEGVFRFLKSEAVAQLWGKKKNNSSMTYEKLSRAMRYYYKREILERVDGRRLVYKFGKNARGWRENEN
In short, it runs like this: as §1

In assay [14] the target is T10, ELK3 (Homo sapiens, UniProt P41970 1-407).
T10 sequence: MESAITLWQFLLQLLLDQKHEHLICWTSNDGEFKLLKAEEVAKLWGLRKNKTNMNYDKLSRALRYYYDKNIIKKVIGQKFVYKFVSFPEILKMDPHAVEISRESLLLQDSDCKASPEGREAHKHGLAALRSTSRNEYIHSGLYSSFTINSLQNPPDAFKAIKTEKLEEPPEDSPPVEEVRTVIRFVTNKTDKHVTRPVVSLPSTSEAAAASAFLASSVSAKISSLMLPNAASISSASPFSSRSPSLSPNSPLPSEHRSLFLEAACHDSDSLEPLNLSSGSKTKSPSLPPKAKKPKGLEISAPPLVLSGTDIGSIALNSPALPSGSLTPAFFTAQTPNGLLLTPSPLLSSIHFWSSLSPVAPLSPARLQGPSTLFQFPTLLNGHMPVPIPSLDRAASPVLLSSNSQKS
An outline of the steps: as §1

Assay [15] concerns the target T11, ETV2 (Homo sapiens, UniProt O00321 1-342).
T11 sequence: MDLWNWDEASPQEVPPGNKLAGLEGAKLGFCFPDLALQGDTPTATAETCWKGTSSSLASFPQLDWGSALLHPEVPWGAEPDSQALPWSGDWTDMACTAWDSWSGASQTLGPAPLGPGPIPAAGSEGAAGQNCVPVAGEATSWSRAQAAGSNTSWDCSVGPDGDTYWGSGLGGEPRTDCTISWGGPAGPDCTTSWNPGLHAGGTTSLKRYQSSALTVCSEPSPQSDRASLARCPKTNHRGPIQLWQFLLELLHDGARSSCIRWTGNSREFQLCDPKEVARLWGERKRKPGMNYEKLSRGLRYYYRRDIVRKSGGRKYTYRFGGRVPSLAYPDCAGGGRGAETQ
In short, it runs like this: as §1

Assay [16] has as its target T12, ETV3L (Homo sapiens, UniProt Q6ZN32 1-361).
T12 sequence: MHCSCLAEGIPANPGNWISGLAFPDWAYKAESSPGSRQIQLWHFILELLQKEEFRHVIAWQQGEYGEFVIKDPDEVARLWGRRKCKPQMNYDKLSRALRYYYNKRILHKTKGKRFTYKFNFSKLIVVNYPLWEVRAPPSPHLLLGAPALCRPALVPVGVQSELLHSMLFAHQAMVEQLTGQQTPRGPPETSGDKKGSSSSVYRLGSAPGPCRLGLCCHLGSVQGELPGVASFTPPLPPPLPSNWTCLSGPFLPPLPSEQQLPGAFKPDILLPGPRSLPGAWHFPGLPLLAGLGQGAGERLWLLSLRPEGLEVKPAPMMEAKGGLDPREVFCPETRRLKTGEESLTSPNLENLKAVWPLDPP
An outline of the steps:
as §1

Sequence of ELF4 (Q99607 whole entry): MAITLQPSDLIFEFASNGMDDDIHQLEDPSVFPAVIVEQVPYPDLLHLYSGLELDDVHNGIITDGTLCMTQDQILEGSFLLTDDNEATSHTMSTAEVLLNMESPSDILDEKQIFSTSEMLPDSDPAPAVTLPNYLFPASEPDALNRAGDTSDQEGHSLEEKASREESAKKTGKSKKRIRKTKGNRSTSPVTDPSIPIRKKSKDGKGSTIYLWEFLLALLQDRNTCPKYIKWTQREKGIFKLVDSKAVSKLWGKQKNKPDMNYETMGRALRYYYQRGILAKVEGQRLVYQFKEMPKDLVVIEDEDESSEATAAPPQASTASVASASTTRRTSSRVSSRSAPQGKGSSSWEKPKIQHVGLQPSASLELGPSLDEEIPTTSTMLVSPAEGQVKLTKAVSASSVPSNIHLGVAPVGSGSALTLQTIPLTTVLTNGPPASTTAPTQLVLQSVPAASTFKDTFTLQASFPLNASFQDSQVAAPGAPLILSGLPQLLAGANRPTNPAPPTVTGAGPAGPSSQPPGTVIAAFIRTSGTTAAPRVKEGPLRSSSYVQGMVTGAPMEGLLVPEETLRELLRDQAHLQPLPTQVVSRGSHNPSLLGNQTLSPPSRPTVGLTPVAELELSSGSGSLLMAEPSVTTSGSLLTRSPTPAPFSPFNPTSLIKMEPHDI
Sequence of ELF1 (P32519 whole entry): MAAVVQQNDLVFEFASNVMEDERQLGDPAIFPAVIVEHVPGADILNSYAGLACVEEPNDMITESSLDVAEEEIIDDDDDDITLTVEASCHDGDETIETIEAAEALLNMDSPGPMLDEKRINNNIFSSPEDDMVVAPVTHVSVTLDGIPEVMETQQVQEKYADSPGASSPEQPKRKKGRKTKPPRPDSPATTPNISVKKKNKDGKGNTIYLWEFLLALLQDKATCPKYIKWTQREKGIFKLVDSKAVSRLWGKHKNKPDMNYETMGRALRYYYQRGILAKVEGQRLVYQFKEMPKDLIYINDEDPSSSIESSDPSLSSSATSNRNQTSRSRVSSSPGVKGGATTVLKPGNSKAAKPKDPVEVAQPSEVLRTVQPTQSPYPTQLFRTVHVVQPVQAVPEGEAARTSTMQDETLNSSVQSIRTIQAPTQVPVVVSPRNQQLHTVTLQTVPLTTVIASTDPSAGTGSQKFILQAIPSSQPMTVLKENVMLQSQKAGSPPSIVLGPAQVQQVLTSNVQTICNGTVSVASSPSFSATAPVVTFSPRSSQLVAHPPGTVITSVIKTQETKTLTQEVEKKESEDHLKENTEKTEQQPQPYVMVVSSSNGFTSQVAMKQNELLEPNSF
Sequence of ETV6 (P41212 whole entry): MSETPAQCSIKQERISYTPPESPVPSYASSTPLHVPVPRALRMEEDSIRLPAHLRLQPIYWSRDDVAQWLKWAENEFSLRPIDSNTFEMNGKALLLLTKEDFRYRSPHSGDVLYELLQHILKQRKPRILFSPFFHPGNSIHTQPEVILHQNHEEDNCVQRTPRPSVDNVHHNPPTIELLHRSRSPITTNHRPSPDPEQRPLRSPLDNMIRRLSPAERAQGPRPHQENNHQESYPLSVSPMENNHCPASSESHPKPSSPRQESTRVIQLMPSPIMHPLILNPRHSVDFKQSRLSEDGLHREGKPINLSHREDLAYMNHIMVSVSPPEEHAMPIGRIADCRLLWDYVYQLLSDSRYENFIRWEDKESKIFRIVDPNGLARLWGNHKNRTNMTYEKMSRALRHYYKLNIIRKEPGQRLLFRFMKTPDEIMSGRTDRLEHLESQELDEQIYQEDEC
Sequence of SPIB (Q01892 whole entry): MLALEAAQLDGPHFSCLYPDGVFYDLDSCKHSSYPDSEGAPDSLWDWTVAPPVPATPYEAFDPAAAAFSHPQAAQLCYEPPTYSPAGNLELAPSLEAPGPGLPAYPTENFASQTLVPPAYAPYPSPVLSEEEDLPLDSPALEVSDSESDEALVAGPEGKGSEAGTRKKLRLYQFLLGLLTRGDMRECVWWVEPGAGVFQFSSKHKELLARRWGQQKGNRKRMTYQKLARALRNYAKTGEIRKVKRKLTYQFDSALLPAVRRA

Take AATGTG: the binding signal in assay [1] is 1.04 fold enrichment (6-mer frequency, TF over GST control); in assay [2] it was 1 fold enrichment (6-mer frequency, TF over GST control); in assay [3], 1 fold enrichment (6-mer frequency, TF over GST control); in [4], 1.02 fold enrichment (6-mer frequency, TF over GST control); in assay [5], 1.03 fold enrichment (6-mer frequency, TF over GST control); in assay [6], 1.07 fold enrichment (6-mer frequency, TF over GST control). For the same sequence, the binding signal in [7] is 1.01 fold enrichment (6-mer frequency, TF over GST control); in assay [8], 1.02 fold enrichment (6-mer frequency, TF over GST control); in assay [9], 1.01 fold enrichment (6-mer frequency, TF over GST control).
Consider CCACAG, for which the binding signal in assay [1] was 1.01 fold enrichment (6-mer frequency, TF over GST control); in assay [5] it was 1.03 fold enrichment (6-mer frequency, TF over GST control); in assay [10], 1.04 fold enrichment (6-mer frequency, TF over GST control).
Take CCATGG: the binding signal in assay [1] was 1.08 fold enrichment (6-mer frequency, TF over GST control); in [11], 1.05 fold enrichment (6-mer frequency, TF over GST control); in assay [12], 1.08 fold enrichment (6-mer frequency, TF over GST control); in [2] it was 1 fold enrichment (6-mer frequency, TF over GST control); in [13] it was 1.06 fold enrichment (6-mer frequency, TF over GST control); in assay [14] it was 1.06 fold enrichment (6-mer frequency, TF over GST control). Further, the binding signal in assay [5] was 1.06 fold enrichment (6-mer frequency, TF over GST control); in assay [15] it was 1.05 fold enrichment (6-mer frequency, TF over GST control); in assay [16], 1.02 fold enrichment (6-mer frequency, TF over GST control); in assay [9], 1.03 fold enrichment (6-mer frequency, TF over GST control).
